# Laboratory results published in PubChem BioAssay AID662 (National Center for Advancing Translational Sciences (NCATS), 2007).
# In all, about 71,000 compounds went through this assay and about 1,800 (2.5%) were called active. Inconclusive results (about 26%) are left out. Shown is part of a subset that was picked to be rich in actives. Unmarked numbers belong to inactive results. Calls come from the whole dose curve; as a rule, active = well fitted activation curve with a large enough effect in the signal ratio, with a control signal flat (not every such curve was filed as active); inconclusive = small, poorly fitted or top-dose-only effect, or effect the other way, or a change in a side signal; inactive = flat fitted curve, though single readings scatter; the % refers to the signal ratio.
# Assay: Cell signaling CRE-BLA (Fsk stim); for activity change, negative = inhibition: % of control where 0% means no effect
# Settings: CHO CRE-bla reporter (cAMP response element driving beta-lactamase), forskolin EC10, beta-lactamase ratio; series mostly up to 38.2 µM; activity change, negative = inhibition: at the top concentration
# In short: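 Using CellSensor CRE-bla CHO cells in Opti-MEM with 0.5% dialyzed FBS, compounds were titrated with EC10 NKH 477 for 3 h at 37 °C. CCF4 ratio (460/530 nm) gave %Activity; AC50 derived.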
# Potency is the fitted concentration of half-maximal effect.
SMILES,"activity change, negative = inhibition",Potency
CC(=O)N1CCC(C(=O)Nc2nc(-c3ccccc3)ns2)CC1,,10 µM (active)
COc1cccc(-c2nn(C)c3sc(C(=O)N4CCN(c5ccccc5)CC4)cc23)c1,,2.51 µM (active)
CC1CN(Cc2nc3c(c(=O)n(C)c(=O)n3C)n2Cc2cccc(Cl)c2)CC(C)O1 (stereo not drawn),8.04%,
Cn1nc(-c2ccc(N3CCOCC3)c(NC(=O)c3ccccc3)c2)c2ccccc2c1=O,,7.94 µM (active)
COc1ccc(N)c(OC)c1,8.82%,
Cc1ccc2nc(-c3ccccc3)cc(C(=O)O)c2c1,-5.73%,
CC(=O)NC(C)(C)C1CC=C(C)/C(=N\O)C1 (stereo not drawn),-6.01%,
Cc1ccnc(SCCn2c(N(C)Cc3ccccc3)nc3c2c(=O)n(C)c(=O)n3C)n1,-5.53%,
CCOC(=O)c1cnc2sccn2c1=O,-5.25%,
COc1cc(-c2nn3c(-c4cccc(C)c4)nnc3s2)cc(OC)c1OC,,1.58 µM (active)
CSc1ccc(-c2c(C#N)c(N)nc3c2c(C)nn3-c2ccccc2)cc1,,10 µM (active)
CCOC(=O)N1CCN(C(=O)c2cc3c(-c4ccc(Cl)cc4)nn(C)c3s2)CC1,5.94%,
O=C(Nc1ccccc1)N[C@H]1C[C@H](C(=O)O)Nc2cc(Cl)cc(Cl)c21,-9.62%,
COc1ccc(OC)c(NC(=O)Cn2c(=O)oc3ccccc32)c1,3.37%,
O=C(Nc1cccnc1)c1ccc2c(c1)OCO2,1.51%,
O=C1C(c2[nH]c3ccccc3c2O)=Nc2ccccc21,-11.5%,
Cc1nn2c3ccccc3nc2n(C)c1=O,-1.15%,
Cc1nc(SCC(=O)Nc2cc(C)on2)c2c(C)c(C)sc2n1,,0.316 µM (active)
C=C(C)C1CC=C(C)C(O)C1 (stereo not drawn),-2.45%,
COC(=O)c1ccc(C(NC(=O)OCc2ccccc2)/C(C)=C/[C@@H](C)C(=O)NCc2cc(C)on2)cc1 (stereo partly drawn),-12.4%,
Oc1ccc2nc(Cc3ccccc3)[nH]c2c1,-6.98%,
CNC(=O)C1(C)C=CC2(CCCCC2)N1C(C)=O (stereo not drawn),-8.81%,

SMILES,"activity change, negative = inhibition",Potency
COc1ccc(-c2csc(N3CCN(Cc4ccc5c(c4)OCO5)CC3)n2)cc1,-10.5%,
COC(=O)C1=C(C)NC(=O)NC1/C=C/c1ccccc1 (stereo not drawn),-5.12%,
CCSc1nc(C)nc2c1oc1ccccc12,,12.6 µM (active)
O=C(Cn1cnc2c(cnn2-c2ccc(F)cc2)c1=O)NCCc1ccccc1,-4.15%,
Cn1c(CNC(=O)C(C)(C)C)nc2ccccc21,4.87%,
O=C(C(Cc1ccccc1)n1cccc1)N1CCN(C2CCCCC2)CC1 (stereo not drawn),-11.6%,
O=C(CCCOc1ccccc1)Nc1cccc(C(=O)O)c1,-1.76%,
Cc1cccc(NC(=O)COc2ccc(Br)cc2C)n1,7.56%,
COc1ccc(N2CCN(C(=O)CSc3ncnc4c3cnn4-c3ccc(OC)cc3)CC2)cc1,-2.74%,
CCN(CC)CCCCn1c(-c2ccccc2)nc2c(N3CCOCC3)nc(C)nc21,2.26%,
Cc1ccc(C(=O)OCC(=O)NCc2ccc3c(c2)OCO3)s1,-8.63%,
COc1cccc(C(=O)Nc2c3c(nn2-c2cccc(C)c2C)CS(=O)(=O)C3)c1OC,,7.94 µM (active)
COc1ccc(O)c(C=Nc2cc(C)on2)c1,-1.66%,
c1cncc(CNc2ccnc(-c3ccc4c(c3)OCO4)n2)c1,-27%,
c1ccc2cc(OCCN3CCCC3)ccc2c1,-1.69% [at 7.6 µM],
Cc1cc(NC(=O)CN2CCCCC2C)nc2c1c(=O)oc1ccccc12 (stereo not drawn),15.3%,
Fc1ccc(Br)cc1/C=N/n1cnnc1,-0.497%,
COCCNc1nc(-n2nc(C)cc2C)nc2sc3c(c12)CCCC3,,12.6 µM (active)
CC(C)CC1(C(=O)NCc2ccccn2)C=CCN1C(=O)c1ccccc1 (stereo not drawn),0.31%,
COc1ccccc1NC(=O)CSc1nc2sc(C)c(C)c2c(=O)n1Cc1ccco1,,3.98 µM (active)
COc1cccc(Cn2c(=O)c(-c3ccccc3)nc3cnc(OC)nc32)c1,,10 µM (active)
O=C(CC1CCCCC1)Nc1c2c(nn1-c1ccc(F)cc1)CS(=O)(=O)C2,-0.0676%,

SMILES,"activity change, negative = inhibition",Potency
Cc1cccc(C(=O)O)c1[N+](=O)[O-],-4.85%,
O=C(Nc1ccc(-c2nnc(-c3ccccc3)o2)cc1)c1ccc(Br)o1,-0.431%,
COC(=O)Nc1nc2ccc(Sc3ccccc3)cc2[nH]1,,2.51 µM (active)
COc1ccccc1-n1c(CNC(=O)c2ccccc2)nnc1SCC(=O)Nc1nnc(C)s1,-0.00921%,
CC(=O)NC(C)c1nc2ccccc2n1Cc1ccccc1F (stereo not drawn),-9.33%,
COC(=O)C1(C)C=CCN1C(=O)c1ccccc1 (stereo not drawn),-3.13%,
COc1ccc(-n2nnc3c(=O)n(CC(=O)N4CCC(Cc5ccccc5)CC4)cnc32)cc1,-7.64%,
COC(=O)C1=C(C)NC2=C(C(=O)c3ccccc32)C1c1ccc(-c2ccc(C(=O)O)cc2)o1 (stereo not drawn),,0.398 µM (active)
C/C(=C\C(=O)c1cccnc1)Nc1ccc(C)c(C)c1,13.6%,
CCc1ccc(N(CC)c2ncnc3nc[nH]c23)cc1,-5.12%,
Cc1cc(N=CC2=C(O)CCCC2=O)no1,-1.94%,
Cc1ccc(CCn2c3c(c4ccccc42)CN(C)CC3)cn1,-5.13%,
COc1cccc(Cn2c(=O)c(CCc3ccccc3)nc3cnc(N(C)C)nc32)c1,,6.31 µM (active)
O=C(Nc1ccccc1N1CCCCC1)c1cccc(F)c1,,12.6 µM (active)
Cc1cccc(C(=O)O)c1,-9.1%,
Cc1ccc2c(NC(=O)C3CC3)cccc2n1,-5.14%,
COC(=O)c1ccc(CSc2ccccc2C)o1,-26.7%,
Cc1nc(SC(C)C)[nH]c(=O)c1Cc1ccccc1,26.6%,
CCn1cc(C(=O)NCC2COc3ccccc3O2)c2cc(OC)c(OC)cc2c1=O (stereo not drawn),,1.58 µM (active)
COCCn1c(C)cc(C(=O)CSc2ncnc3sc4c(c23)CCC4)c1C,8.37%,
CCCCNc1nc(C)nc2c1nc(-c1ccccc1)n2CCCCN(CC)CC,6.32%,
CCOC(=O)c1cnc(-n2nc(C)cc2C)nc1Nc1cccc(C(C)=O)c1,3.18%,

SMILES,"activity change, negative = inhibition",Potency
Cc1cc(N(C)C)cc(C)[n+]1[O-],2.28%,
CS(=O)(=O)N(CC(=O)N1CCN(Cc2ccc3c(c2)OCO3)CC1)c1ccc2c(c1)OCO2,-2.17%,
CCC1(C)N(O)C(C)(C)C(c2ccc(OC)cc2)=[N+]1[O-] (stereo not drawn),1.03%,
CSc1nnc(CNC(=O)c2ccccc2)n1-c1ccc(F)cc1,-5.77%,
Cn1c(NC(=O)c2ccc3c(c2)OCO3)cc(=O)n(C)c1=O,-10.7%,
COc1cc(OC)c(NC(=O)c2ccc(Br)o2)cc1Cl,19.3% [at 7.6 µM],
CCn1c(COc2ccc(OC)cc2)nnc1SCC(=O)Nc1cc(OC)ccc1OC,-2.91%,
O=C(O)CCC(=O)NCc1ccc2[nH]c3c(c2c1)CCCC3,-4.41%,
CCCn1c(=NC(C)=O)c(C(=O)OCC)cc2c(=O)n3ccccc3nc21,,10 µM (active)
Cc1cc(C)nc(-n2nc(C)cc2NC(=O)c2ccc(Br)o2)n1,,1.26 µM (active)
c1ccc2c(Nc3ccncc3)nc(-c3ccc4c(c3)OCO4)nc2c1,,12.6 µM (active)
CCSC1(SCC)N=C(N)C2(C#N)C(c3ccccc3)NC(C)=CC12C#N (stereo not drawn),-14.9%,
CCCC(C(=O)N1CCOCC1)N1C(=O)C2C3C=CC(C3)C2C1=O (stereo not drawn),0.508%,
c1ccc(-c2oc3ncnc(N4CCOCC4)c3c2-c2ccccc2)cc1,6.93%,
CCN(CC)S(=O)(=O)N1CCC(C(=O)NC(C)CCc2ccccc2)CC1 (stereo not drawn),-6.97%,
O=C(C1CCN(CC2CCCCC2)CC1)N1CCCC1,-0.979%,
COCC(C)N=CC1=C(O)CC(C)(C)CC1=O (stereo not drawn),4.27%,
CCN(CC)CCN1C(=O)C(=O)/C(=C(/O)c2ccccc2)C1c1ccccc1F (stereo not drawn),3.78%,
Cc1nc2nc(SCC(=O)NCc3ccco3)nn2c(C)c1Cc1ccccc1,-8.05%,
COC(=O)c1ccc(CSc2nc3ccccc3c(=O)n2-c2cccc(OC)c2)o1,,5.01 µM (active)
CC(=O)Nc1nc(C)c(Cc2ccccc2)c(=O)[nH]1,6.88%,
COc1ccc(-n2c(=O)c(-c3cn(C)c4ccccc34)nc3cnc(OC)nc32)cc1,,0.2 µM (active)

SMILES,"activity change, negative = inhibition",Potency
COC(=O)[C@@]1(Cc2ccc(F)cc2)[C@H]2c3cc(C(=O)N4CCCC4)n(C[C@H](O)CO)c3C[C@H]2CN1C(=O)c1ccccc1,-11.3%,
COc1cccc(-n2c(Cc3cc(=O)[nH]c(=O)[nH]3)nnc2SCC(=O)Nc2ccccc2)c1,0.481%,
CSc1nnc2c(n1)OC(c1cn(C)c3ccccc13)N(C(C)=O)c1ccccc1-2 (stereo not drawn),2.27% [at 7.6 µM],
O=C(CC1(O)C(=O)N(CN2CCOCC2)c2ccccc21)c1ccccc1 (stereo not drawn),1.72%,
O=c1c(CCc2ccccc2)nc2cnc(N3CCNCC3)nc2n1Cc1cccs1,,12.6 µM (active)
CCOC(=O)Nc1ccccc1N1C(=O)c2ccccc2C1=O,4.56%,
Oc1c(C(c2cccs2)N2CCN(c3ccc(F)cc3)CC2)sc2ncnn12 (stereo not drawn),10.8%,
O=C(CN1C(=O)C2C3C=CC(C3)C2C1=O)NCC1COc2ccccc2O1 (stereo not drawn),-0.372%,
O=S(=O)(NCC1CCCO1)c1ccc2ccccc2c1 (stereo not drawn),0.294%,
COc1ccc(N2CCN(C(=O)CSc3nc4cc(OC)c(OC)cc4cc3C#N)CC2)cc1,,10 µM (active)
CCCC[C@@H]1C[C@H]1C(NC(=O)c1ccc(-c2ccccc2)cc1)c1ccc(-c2ccccc2)cc1 (stereo partly drawn),2.34%,
C#CCCCCCCCCCCCCCCCC(=O)O,-5.11%,
O=C(NCc1ccco1)c1nc(-c2ccccc2)n(-c2ccccc2)n1,-3.72%,
C=CCn1c(CC(=O)Nc2cccc(OC)c2)nnc1SCC(=O)NC1CCCCC1,-2.75%,
CCOC(=O)NC(C(F)(F)F)(C(F)(F)F)P(=O)(c1ccccc1)c1ccccc1,-3.9%,
CC(Sc1nc2ccccc2c(=O)n1Cc1ccco1)C(=O)c1ccccc1 (stereo not drawn),4.85%,
COc1ccccc1N1CCN(C(=O)c2cn(-c3ccccc3)nc2-c2cccnc2)CC1,-9.11%,
CCCC(NC(=O)c1ccccc1)c1nc2ccccc2n1Cc1ccc(C(=O)OC)o1 (stereo not drawn),10.7%,
O=C(O)CC(C(=O)O)C(CC(=O)O)C(=O)O (stereo not drawn),-8.47%,
c1ccc(-n2ncc(-c3nn[nH]n3)n2)cc1,-8.34%,
